Structures are written as SMILES. Inconclusive results are not listed. Activity calls are given as the source filed them. Unless noted, calls follow the shape of the dose curve; as a rule, active = well fitted curve in the direction sought with a large enough effect; inconclusive = small, poorly fitted or top-dose-only effect, or another doubt; inactive = no such curve, though single readings can be large; an effect the other way counts as inactive or inconclusive.

Experiment [1] can be described thus: qHTS assay for small molecule agonists of retinoid X receptor alpha signaling (AID 588544; calls by dose curve;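 as to activation: 0% = DMSO basal wells and 100% = reference agonist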). To be noted: HEK293T RXRa-UAS-bla, beta-lactamase reporter, 18 h; 530 nm emission. In general terms: Quantitative high-throughput screening tests each substance at several concentrations.
Experiment [2] addresses Retinoic acid receptor RXR-alpha (Homo sapiens) (UniProt P19793). Described as above. To be noted: HEK293T RXRa-UAS-bla, beta-lactamase reporter, 18 h; series mostly up to 76.7 µM.
Experiment [3] has as its target Thyroid hormone receptor beta (Homo sapiens) (UniProt P10828). As to the kind of experiment: qHTS assay for small molecule agonists of thyroid hormone receptor beta signaling (AID 588545; calls by dose curve;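 also: 0% = DMSO only and 100% = 10 nM T3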). The conditions noted are these: TR-UAS-bla GripTite HEK 293, beta-lactamase ratio, agonist mode, 18 h, percent of T3 response, DMSO as zero; series mostly up to 76.7 µM. The method, boiled down: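 TR-UAS-bla-GripTite HEK 293 cells in medium with 2% charcoal/dextran FBS, 0.1 mM NEAA and 1 mM sodium pyruvate were treated with titrated compounds for 18 hrs at 37 C. Beta-lactamase reporter was read with CCF4 dye (ex 405, em 460/530 nm); EC50 from Hill fits.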

Experiment [4] can be described thus: qHTS assay for small molecule antagonists of retinoid X receptor alpha signaling (AID 588546; active = well fitted inhibition curve with a large enough effect in the signal ratio, with a control signal flat, not every such curve was filed as active; the % refers to the signal ratio;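 also: cells stimulated with 9-cis-retinoic acid as agonist; % is scaled to controls: 0 for no effect and ±100 for the full control effect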). The conditions noted are these: HEK293T RXRa-UAS-bla, beta-lactamase ratio, antagonist mode; measured here: W530 green channel, cytotoxicity proxy. An outline of the steps: (§1)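 Beta-lactamase reporter inhibition, read as CCF4 fluorescence ratio (ex 405, em 460/530 nm) after 2 h at RT. HEK293T UAS-bla cells, 2500/well, were stimulated with 9-cis-RA at 500 or 100 nM final alongside test compound for 18 h at 37 C.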

In experiment [5] the target is Retinoic acid receptor RXR-alpha (Homo sapiens) (UniProt P19793). Described as above. The conditions noted are these: HEK293T RXRa-UAS-bla, beta-lactamase ratio, antagonist mode. An outline of the steps:
as §1

Experiment [6] has as its target Thyroid hormone receptor beta (Homo sapiens) (UniProt P10828). As to the kind of experiment: qHTS assay for small molecule antagonists of thyroid hormone receptor beta signaling (AID 588547; active = well fitted inhibition curve with a large enough effect in the signal ratio, with a control signal flat, not every such curve was filed as active; the % refers to the signal ratio;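 also: cells stimulated with 0.4 nM T3 agonist during compound exposure; % is scaled to controls: 0 for no effect and ±100 for the full control effect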). The conditions noted are these: TR-UAS-bla HEK293, beta-lactamase ratio, antagonist mode, 18 h. An outline of the steps:
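TR-UAS-bla GripTite HEK293 cells in 2% charcoal/dextran FBS medium were preincubated 4 h at 37 C, given compound (0.59 nM to 92 uM) plus 0.4 nM T3 (final) for 18 h, then CCF4 for 2 h at RT; Hill fit gave IC50.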

Experiment [7] addresses Voltage-gated inwardly rectifying potassium channel KCNH2 (Homo sapiens) (UniProt Q12809). The experiment in a line: qHTS Assay for Small Molecule Inhibitors of the Human hERG Channel Activity (AID 588834).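 Also: top concentration of the series differs between compounds; % is scaled to controls: 0 for no effect and ±100 for the full control effect; lower thallium flux fluorescence means stronger hERG block; nearly all actives have a fitted effect of over 50% in size.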 To be noted: U2OS BacMam hERG, FluxOR thallium flux fluorescence; series mostly up to 92.2 µM. The method, boiled down: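 Concentration-response qHTS measuring drop in thallium-sensitive dye signal. U2OS cells carrying BacMam hERG; compound exposure ~10 min, then stimulation buffer and 2 min read at 1 sec intervals.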

Experiment [8] is described as follows: qHTS assay for small molecule activators of the p53 signaling pathway (AID 651743; active = well fitted activation curve with a large enough effect in the signal ratio, not every such curve was filed as active; the % refers to the signal ratio; also: % of control where 0% means no effect). To be noted: HCT-116 p53RE-bla, beta-lactamase FRET ratio, 16 h; stronger effect = higher value. An outline of the steps: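 Cell-based beta-lactamase reporter (p53 response elements, HCT-116 background). After a 5-hour preincubation, cells received compound for 16 hours at 37 C; substrate development ran 2 hours at room temperature.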

A short description of experiment [9]: qHTS assay for small molecule activators of the nuclear factor-kappa B (NF-kB) signaling pathway (AID 651749; active = well fitted activation curve with a large enough effect in the signal ratio; the % refers to the signal ratio; also: % of control where 0% means no effect). To be noted: NF-kB-bla ME-180 cells, beta-lactamase FRET ratio, 16 h; stronger effect = higher value. An outline of the steps: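 Screening used 2,000 ME-180 reporter cells per well exposed to pinned compound (23 nL) or DMSO; after 16 hr at 37C, beta-lactamase expression under NF-kB control was assessed through FRET.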

The nature of experiment [10]: qHTS assay for small molecule disruptors of the mitochondrial membrane potential - 1 hr assay (AID 651754; calls by dose curve; also: % is scaled to controls: 0 for no effect and ±100 for the full control effect; nearly all actives have a fitted effect of over 35% in size). To be noted: series mostly up to 92.2 µM. An outline of the steps: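 HepG2, 2,000 cells/well, overnight attachment; cpd or DMSO 1 hr, 37C/5% CO2; Mito-MPS dye 30 min, 37C; fluorescence monomer (490/535) and aggregate (540/590).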
Experiment [11] in a line: qHTS assay for small molecule disruptors of the mitochondrial membrane potential - 5 hr assay (AID 651755; calls by dose curve; also: % is scaled to controls: 0 for no effect and ±100 for the full control effect; nearly all actives have a fitted effect of over 40% in size). To be noted: JC-1-type ratio dye; series mostly up to 92.2 µM. An outline of the steps: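 HepG2 cells, attached overnight at 37C, were exposed to compound or DMSO for 5 hr at 37C, 5% CO2. Mito-MPS dye was then added for 30 min, and fluorescence read at 490/535 nm (monomers) and 540/590 nm (aggregates).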

Experiment [12] deals with Tumor necrosis factor (Homo sapiens) (UniProt P01375). The experiment in a line: qHTS assay to identify small molecules that stimulate Tumor Necrosis Factor-alpha (TNF-alpha) secretion (AID 651757; active = well fitted curve in the direction sought with a large enough effect in the signal ratio; the % refers to the signal ratio; also: 0% is about no effect). To be noted: Human cells, HTRF 665/615 ratio; series mostly up to 92.2 µM. The method, boiled down:
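Read-out is HTRF, a TR-FRET sandwich of cryptate- and XL665-labeled anti-TNF-alpha antibodies detecting cytokine secreted by THP-1 cells. Cells had been incubated with test compounds at 37 C for 17 hrs beforehand.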

Experiment [13] in a line: qHTS assay for environmental chemicals that activate the Aryl hydrocarbon Receptor (AhR) signaling pathway (AID 651777). Also: % of control where 0% means no effect; nearly all actives have a fitted effect of over 15% in size. To be noted: 1A2-DRE human hepatoma cells, luciferase, 24 h; activation: stronger effect = higher value. The method, boiled down:
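AhR activation is scored as a rise in luciferase from a stable DRE–CYP1A2 promoter construct in human hepatoma cells. Treatment lasts 24 hr at 37 C; detection uses One-Glo after 30 min at room temperature.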

Experiment [14] has as its target Peroxisome proliferator-activated receptor alpha (Homo sapiens) (UniProt Q07869). As to the kind of experiment: qHTS assay for small molecule agonists of the peroxisome proliferator-activated receptor alpha (PPARalpha) signaling pathway (AID 651778). Also: % of control where 0% means no effect. The conditions noted are these: PathHunter PPARalpha complementation, chemiluminescence, 6 h; stronger effect = higher value. An outline of the steps:
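Cells plated at 2,000/well and held overnight at 37 C, 5% CO2, then compound added by pin tool for 6 hr; after PathHunter detection reagent and 60 min at room temperature, chemiluminescence from enzyme complementation was read.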

Experiment [15] addresses Nuclear receptor ROR-gamma (Homo sapiens) (UniProt P51449). The experiment in a line: qHTS assay for small molecule antagonists of the retinoid-related orphan receptor gamma (ROR-gamma) signaling pathway (AID 651802).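 Also: luciferase reporter luminescence driven by ROR response element; % is scaled to controls: 0 for no effect and ±100 for the full control effect; nearly all actives have a fitted effect of over 60% in size.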 To be noted: ROR-gamma antagonist cell reporter assay; series mostly up to 92.2 µM. An outline of the steps: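 CHO, TET-inducible ROR + RORE-LUC reporter, 1536-well qHTS. Compound pinned, doxycycline added, 16hr 37C/5% CO2. ONE-Glo, 30 min RT, luminescence; signal drop scored as antagonism.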

Experiment [16] can be described thus: qHTS assay for small molecule antagonists of the retinoid-related orphan receptor gamma (ROR-gamma) signaling pathway - cell viability counter screen (AID 720652; active = well fitted curve in the direction sought with a large enough effect in the repeat runs; an effect the other way counts as inactive or inconclusive;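 also: compound exposure lasted 16 hr before ATP read; % is scaled to controls: 0 for no effect and ±100 for the full control effect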). To be noted: RORgamma reporter cell line viability counter screen; series mostly up to 92.2 µM. The method, boiled down:
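Luminescence from CellTiter-Glo after 30 min at room temperature reported cellular ATP as the cytotoxicity measure. Cells were the CHO reporter line with doxycycline-induced ROR-gamma expression, exposed to compound for 16 hr at 37 C.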

Experiment [17] is described as follows: qHTS assay for small molecule agonists of the antioxidant response element (ARE) signaling pathway measured by Nrf2-dependant transcriptional activity - cell viability counter screen (AID 720653; active = well fitted curve in the direction sought with a large enough effect in the repeat runs; an effect the other way counts as inactive or inconclusive; also: % is scaled to controls: 0 for no effect and ±100 for the full control effect). To be noted: ARE-bla HepG2 viability, CellTiter-Glo ATP luminescence, 16 h; stronger effect = lower value. An outline of the steps:
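ARE-bla HepG2 cells (2,000/well) rested 5 hrs at 37C/5% CO2, then exposed to compounds in DMSO for 16 hrs. Viability was read in the same wells as intracellular ATP by luminescence, 30 min at room temperature after reagent addition.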

A short description of experiment [18]: qHTS assay to identify small molecules that stimulate interleukin-8 (IL-8) secretion (AID 651758; active = well fitted activation curve with a large enough effect in the signal ratio; the % refers to the signal ratio; also: 0% is about no effect). To be noted: HTRF ratio (665/615); series mostly up to 92.2 µM. The method, boiled down: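 THP-1, 2000 cells/well; cpd 16 h, 37 C; add cryptate + XL665 anti-IL-8 Abs; RT 1-3 h; TR-FRET read.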
Experiment [19] is described as follows: qHTS assay for small molecule agonists of the antioxidant response element (ARE) signaling pathway measured by Nrf2-dependant transcriptional activity (AID 720636; active = well fitted curve in the direction sought with a large enough effect in the repeat runs; an effect the other way counts as inactive or inconclusive; also: % of control where 0% means no effect). To be noted: ARE-luc HepG2, Nrf2 luciferase reporter, 16 h; series mostly up to 92.4 µM. An outline of the steps: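 First, ARE-luc HepG2 cells attached for 6 hr at 37 C in 1% dialyzed FBS medium. Next, compound or DMSO was added and incubated 16 hr. Finally, ONE-Glo reagent was added and luminescence measured after 30 min.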

Experiment [20] can be described thus: qHTS assay for small molecule agonists of the antioxidant response element (ARE) signaling pathway (AID 651741; active = well fitted activation curve with a large enough effect in the signal ratio; the % refers to the signal ratio; also: % of control where 0% means no effect). The conditions noted are these: HepG2 ARE-bla reporter, beta-lactamase FRET ratio, 16 h; series mostly up to 96 µM. An outline of the steps:
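Compounds in DMSO are pinned onto HepG2 ARE-bla cells (2,000/well) that were preincubated 5 h; plates stay 16 h at 37 C, then beta-lactamase activity is detected with LiveBLAzer B/G substrate by fluorescence.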

Thyroid hormone receptor beta (Homo sapiens), sequence (P10828 whole entry, looked up): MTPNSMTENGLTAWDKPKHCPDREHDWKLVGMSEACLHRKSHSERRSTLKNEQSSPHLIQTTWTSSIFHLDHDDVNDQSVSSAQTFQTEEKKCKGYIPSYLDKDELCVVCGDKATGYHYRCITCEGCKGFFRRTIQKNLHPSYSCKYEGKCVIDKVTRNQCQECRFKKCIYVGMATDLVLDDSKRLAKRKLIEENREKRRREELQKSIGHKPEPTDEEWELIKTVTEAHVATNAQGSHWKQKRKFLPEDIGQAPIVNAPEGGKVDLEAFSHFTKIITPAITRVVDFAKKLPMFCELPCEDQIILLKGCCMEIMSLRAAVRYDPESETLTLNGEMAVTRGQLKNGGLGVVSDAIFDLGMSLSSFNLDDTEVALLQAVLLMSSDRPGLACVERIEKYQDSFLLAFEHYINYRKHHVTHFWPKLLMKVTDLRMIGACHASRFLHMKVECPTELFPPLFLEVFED
Peroxisome proliferator-activated receptor alpha (Homo sapiens), sequence (Q07869 whole entry, looked up): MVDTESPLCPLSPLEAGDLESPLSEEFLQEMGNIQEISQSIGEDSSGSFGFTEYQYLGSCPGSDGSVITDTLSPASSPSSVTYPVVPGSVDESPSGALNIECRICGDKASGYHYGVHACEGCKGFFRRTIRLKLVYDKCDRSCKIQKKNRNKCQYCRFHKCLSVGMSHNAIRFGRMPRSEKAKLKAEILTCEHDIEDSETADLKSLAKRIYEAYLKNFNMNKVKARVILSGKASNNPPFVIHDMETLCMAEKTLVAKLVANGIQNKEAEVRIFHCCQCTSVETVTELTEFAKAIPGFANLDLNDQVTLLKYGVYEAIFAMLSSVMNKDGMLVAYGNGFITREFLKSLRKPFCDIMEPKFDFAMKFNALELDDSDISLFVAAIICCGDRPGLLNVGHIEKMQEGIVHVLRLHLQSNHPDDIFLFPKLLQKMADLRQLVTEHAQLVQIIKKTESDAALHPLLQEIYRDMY
Tumor necrosis factor (Homo sapiens), sequence (P01375 whole entry, looked up): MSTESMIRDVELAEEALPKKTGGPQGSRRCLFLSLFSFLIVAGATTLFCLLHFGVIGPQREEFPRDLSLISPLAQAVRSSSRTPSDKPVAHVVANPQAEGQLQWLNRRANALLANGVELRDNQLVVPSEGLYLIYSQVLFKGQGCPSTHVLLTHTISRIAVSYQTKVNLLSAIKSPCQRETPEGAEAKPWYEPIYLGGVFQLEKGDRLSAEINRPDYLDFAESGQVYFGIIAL
Voltage-gated inwardly rectifying potassium channel KCNH2 (Homo sapiens), sequence (Q12809 whole entry, looked up): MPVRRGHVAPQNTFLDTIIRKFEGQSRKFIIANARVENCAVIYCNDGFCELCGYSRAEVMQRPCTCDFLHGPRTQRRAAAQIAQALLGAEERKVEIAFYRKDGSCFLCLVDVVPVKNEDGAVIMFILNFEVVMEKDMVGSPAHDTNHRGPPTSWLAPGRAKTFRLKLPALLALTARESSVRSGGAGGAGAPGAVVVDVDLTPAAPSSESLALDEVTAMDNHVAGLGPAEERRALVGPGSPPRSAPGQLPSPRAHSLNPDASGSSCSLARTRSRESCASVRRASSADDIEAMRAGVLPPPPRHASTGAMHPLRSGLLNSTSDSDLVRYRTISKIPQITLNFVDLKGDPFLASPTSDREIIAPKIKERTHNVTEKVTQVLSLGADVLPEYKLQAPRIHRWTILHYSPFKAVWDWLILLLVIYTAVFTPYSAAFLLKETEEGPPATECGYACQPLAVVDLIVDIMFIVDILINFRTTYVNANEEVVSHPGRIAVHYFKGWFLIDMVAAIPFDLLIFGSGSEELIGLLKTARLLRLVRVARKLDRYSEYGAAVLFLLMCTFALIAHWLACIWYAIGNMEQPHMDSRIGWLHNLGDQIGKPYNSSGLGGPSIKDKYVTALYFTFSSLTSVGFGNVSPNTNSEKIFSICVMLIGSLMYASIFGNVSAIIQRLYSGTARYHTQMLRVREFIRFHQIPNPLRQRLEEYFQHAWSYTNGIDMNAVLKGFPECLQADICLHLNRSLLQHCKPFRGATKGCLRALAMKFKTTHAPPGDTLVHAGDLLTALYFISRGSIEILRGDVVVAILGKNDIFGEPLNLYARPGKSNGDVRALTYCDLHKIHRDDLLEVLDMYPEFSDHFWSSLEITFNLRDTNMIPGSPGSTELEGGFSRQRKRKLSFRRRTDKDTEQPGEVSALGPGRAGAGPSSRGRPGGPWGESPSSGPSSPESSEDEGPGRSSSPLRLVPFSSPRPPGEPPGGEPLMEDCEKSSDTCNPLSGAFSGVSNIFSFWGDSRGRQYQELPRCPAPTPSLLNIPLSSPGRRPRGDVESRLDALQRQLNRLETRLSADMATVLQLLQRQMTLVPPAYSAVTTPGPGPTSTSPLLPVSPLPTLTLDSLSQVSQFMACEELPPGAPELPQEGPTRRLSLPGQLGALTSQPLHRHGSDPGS
Nuclear receptor ROR-gamma (Homo sapiens), sequence (P51449 whole entry, looked up): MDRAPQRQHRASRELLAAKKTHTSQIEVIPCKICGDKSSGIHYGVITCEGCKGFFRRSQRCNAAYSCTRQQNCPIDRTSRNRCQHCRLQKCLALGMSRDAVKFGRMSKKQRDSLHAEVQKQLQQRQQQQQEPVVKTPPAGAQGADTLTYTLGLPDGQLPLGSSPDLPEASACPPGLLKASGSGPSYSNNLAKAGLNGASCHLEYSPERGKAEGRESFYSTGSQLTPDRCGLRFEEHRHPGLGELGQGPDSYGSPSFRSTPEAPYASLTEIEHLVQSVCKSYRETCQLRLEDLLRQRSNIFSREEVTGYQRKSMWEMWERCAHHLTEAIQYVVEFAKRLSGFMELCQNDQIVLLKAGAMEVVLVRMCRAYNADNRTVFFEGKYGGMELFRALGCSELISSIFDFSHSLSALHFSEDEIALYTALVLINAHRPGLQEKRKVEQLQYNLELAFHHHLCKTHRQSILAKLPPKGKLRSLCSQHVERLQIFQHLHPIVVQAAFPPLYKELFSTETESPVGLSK
Retinoic acid receptor RXR-alpha (Homo sapiens), sequence (P19793 whole entry, looked up): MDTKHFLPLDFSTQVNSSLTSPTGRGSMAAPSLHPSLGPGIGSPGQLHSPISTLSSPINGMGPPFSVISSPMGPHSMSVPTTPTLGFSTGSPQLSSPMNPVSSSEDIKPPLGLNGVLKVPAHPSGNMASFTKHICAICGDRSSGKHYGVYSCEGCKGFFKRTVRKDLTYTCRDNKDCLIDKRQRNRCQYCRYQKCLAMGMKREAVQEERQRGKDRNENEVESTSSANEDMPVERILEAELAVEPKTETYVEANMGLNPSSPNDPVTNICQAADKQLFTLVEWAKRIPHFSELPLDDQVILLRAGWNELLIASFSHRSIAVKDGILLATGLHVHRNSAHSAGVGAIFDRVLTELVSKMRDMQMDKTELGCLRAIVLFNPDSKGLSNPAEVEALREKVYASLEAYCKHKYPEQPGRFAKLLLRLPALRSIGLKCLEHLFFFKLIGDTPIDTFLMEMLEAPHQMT

Regarding `CCC1CO1` (stereo not given), the max response in experiment [1] was -15.4%; in experiment [4], -10.7%; in experiment [5], -1.32% (inactive); in experiment [14], -1.3% (inactive); in [17] it was 1.19% (inactive). For the same compound, the call in experiment [2] and in [3] was inactive. Further, in [6], the activity change % (negative = inhibition) was -15.4% (inactive). Also, the Potency result in [7], in experiment [10], in experiment [11], in experiment [12], in [15] and in [16] was “inactive” each time. Besides, the activation in experiment [8] was -2.66% (inactive); in experiment [9], -0.443% (inactive); in [13], 0.0109% (inactive).
Regarding `NC(=O)CCCCC(N)=O`, the max response in experiment [1] was -19.9%; in experiment [4], -2.99%; in experiment [5], 6.15% (inactive); in [14] it was -1.94% (inactive); in experiment [17], -6.44% (inactive). Further, the outcome in experiment [2], in experiment [3] and in experiment [19] was inactive. For the same compound, the activity change % (negative = inhibition) in experiment [6] was 2% (inactive). The Potency entry in experiment [7], in experiment [10], in [11], in experiment [12], in experiment [18] and in [15] was “inactive” in each case. Moreover, the Potency result in experiment [16] was “inactive”. Besides, the figures for the activation in experiment [8], in experiment [9] and in experiment [13] were -2.38% (inactive), 1.81% (inactive) and -0.919% (inactive), respectively.
On to `Cc1nc2ccc(Cl)cc2[nH]1`, for which the max response was -24.2% in [1]; -9.52% in experiment [4]; -12.1% (inactive) in experiment [5]; -1.28% (inactive) in experiment [14]; -4.37% (inactive) in experiment [17]. The outcome in [2] and in [3] was inactive. Also, the activity change % (negative = inhibition) in experiment [6] was 9.04% (inactive). The Potency result in experiment [7], in [20], in [10], in experiment [11], in experiment [12] and in experiment [15] was “inactive” in each case. Moreover, in experiment [16], the Potency entry is “inactive”. Moreover, the activation in experiment [13] was 3.58% (inactive).
As for `ON=C1CCCCC1`, the max response in [1] is -11.2%; in [4], 5.82%; in [5], 4.41% (inactive); in [14] it was 1.6% (inactive); in experiment [17], 5.44% (inactive). Besides, the call in experiment [2], in experiment [3] and in experiment [19] was inactive. In addition, the activity change % (negative = inhibition) in [6] was 8.44% (inactive). In addition, the Potency result in experiment [7], in [10], in [11], in experiment [12], in [18] and in experiment [15] was “inactive” each time. In addition, the Potency entry in experiment [16] is “inactive”. Further, the figures for the activation in experiment [8], in [9] and in [13] were -1.24% (inactive), -0.0489% (inactive) and 0.388% (inactive), respectively.
Regarding `CCC(C)(C)OC`, the max response in [1] is 10.3%; in [4], -18.1%; in [5], 17% (inactive); in experiment [14] it was -8.98% (inactive); in [17] it was -14.5% (inactive). Moreover, the call in [2], in experiment [3] and in [19] was inactive. Besides, the activity change % (negative = inhibition) in experiment [6] was -6.68% (inactive). For the same compound, the Potency result in experiment [7], in experiment [20], in experiment [11], in experiment [12], in [15] and in experiment [16] was “inactive” in each case. Further, the activation in experiment [9] is -0.279% (inactive); in experiment [13] it was 0.579% (inactive).
Take `CCN(C(=O)N(CC)c1ccccc1)c1ccccc1`: the max response in experiment [1] was 6.15%; in experiment [4] it was -7.14%; in experiment [5], 0.622% (inactive); in [14] it was -4.39% (inactive); in experiment [17], -10.4% (inactive). The result in [2], in [3] and in experiment [19] was inactive. For the same compound, the activity change % (negative = inhibition) in experiment [6] is 1.82% (inactive). The Potency entry in [7], in experiment [20], in [10], in [11], in [12] and in experiment [15] was “inactive” in each case. Further, in experiment [16], the Potency result was “inactive”. Further, the activation in [13] is -1.64% (inactive).

The values above are taken from PubChem BioAssay (NCATS).
